Data from PubChem BioAssay (Tox21).
Inconclusive results are not listed. Active and inactive are the calls of the source. Unless noted, the call rests on the fitted dose curve; in most records, active means well fitted curve in the direction sought with a large enough effect in the repeat runs; inconclusive means weak or mixed curves; inactive means no such curve, though single readings can be large; an effect the other way counts as inactive or inconclusive.

Legend:
[1] = qHTS assay to identify small molecule antagonists of the estrogen receptor alpha (ER-alpha) signaling pathway using the BG1 cell line in the presence of 0.1 nM 17-beta-estradiol - cell viability counter screen (AID 1259241); further: nearly all actives have a fitted effect of over 40% in size
In short: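 In this screen, hormone-deprived VM7Luc4E2 cells were seeded at 4,000 per well, dosed with compound and 0.1 nM estradiol final, and incubated 22 hr at 37C and 5% CO2; fluorogenic live-cell protease signal reported viability.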

[2] = qHTS assay to identify small molecule antagonists of the androgen receptor (AR) signaling pathway using the MDA cell line in the presence of 0.5 nM R1881 - cell viability counter screen (AID 1259242); further: nearly all actives have a fitted effect of over 45% in size
In short: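 R1881 at 0.5 nM final stimulated MDA-kb2 cells during 16 hr compound treatment at 37C. Cytotoxicity read: CellTiter-Fluor fluorescence after 30 min.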

[3] = qHTS assay to identify small molecule HDAC inhibitors (AID 1259364); further: potency means the concentration at half of the fitted maximal effect;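 further: wild-type HCT-116 cells with endogenous class I/II HDAC activity; nearly all actives have a fitted effect of over 45% in size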
In short: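 Relative class I and II HDAC activity is taken from the luminogenic signal in HCT-116 cells, with compound exposure 2 hr and reagent development 30 min at room temperature.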

[4] = qHTS assay to identify small molecule HDAC inhibitors - cell viability counter screen (AID 1259365); further: series mostly up to about 92 µM; nearly all actives have a fitted effect of over 50% in size
In short: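 Measured quantity is CellTiter-Glo luminescence from wild-type HCT-116 cells after compound incubation of 2hr at 37C, 5% CO2; reagent developed 30min at room temperature.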

[5] = qHTS assay to identify small molecule agonists of the sonic hedgehog signaling (Shh) pathway - cell viability counter screen (AID 1259366); further: nearly all actives have a fitted effect of over 50% in size
In short: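 In quantitative high-throughput format, 3T3 Gli1-Luc cells were exposed to compounds for 24hr and multiplexed for viability using CellTiter-Fluor, incubated 1hr at 37C before the fluorescence read.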

[6] = qHTS assay to identify small molecule antagonists of the sonic hedgehog signaling (Shh) pathway - cell viability counter screen (AID 1259367); further: nearly all actives have a fitted effect of over 55% in size
In short: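 Using CellTiter-Fluor, viability of Gli1-Luc reporter 3T3 cells is read by fluorescence in the wells used for the Shh luciferase assay. Treatment lasts 23 hr with conditioned medium, then reagent 1 hr at 37C.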

[7] = qHTS assay to identify small molecule agonists of the sonic hedgehog signaling (Shh) pathway (AID 1259368; calls by dose curve; further: nearly all actives have a fitted effect of over 15% in size; further: potency means the concentration at half of the fitted maximal effect)
In short: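 Mouse fibroblast (NIH/3T3) reporter cells with stably integrated Gli1-Luc were treated 24 hr with compound; firefly luciferase luminescence served as the read-out.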

[8] = qHTS assay to identify small molecule antagonists of the sonic hedgehog signaling (Shh) pathway (AID 1259369; calls by dose curve; further: nearly all actives have a fitted effect of over 45% in size; further: potency means the concentration at half of the fitted maximal effect)
In short: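 Conditioned medium drives Shh signalling in 3T3Gli1-Luc cells; compounds in DMSO co-applied, 24hr at 37 C, then luciferase luminescence.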

[9] = molecular target: Estrogen receptor beta (Homo sapiens) (UniProt Q92731); experiment: qHTS assay to identify small molecule agonists of the estrogen receptor beta (ER-beta) signaling pathway (AID 1259377; active means well fitted activation curve with a large enough effect in the signal ratio in the repeat runs, not every such curve was filed as active; the % refers to the signal ratio)
In short: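 Reporter cells (HEK293T, ER-beta-UAS-bla) receive compounds or DMSO after a 6 hr pre-incubation. They then incubate 16 hr at 37C/5% CO2, and fluorescence from LiveBLAzer B/G substrate is measured after 2 hours at room temperature.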

[10] = molecular target: Estrogen receptor beta (Homo sapiens) (UniProt Q92731); experiment: qHTS assay to identify small molecule antagonists of the estrogen receptor beta (ER-beta) signaling pathway (AID 1259378; active means well fitted inhibition curve with a large enough effect in the signal ratio in the repeat runs, not every such curve was filed as active; the % refers to the signal ratio)
In short: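 Antagonist mode: compounds added to beta-lactamase reporter HEK293T ER-beta-UAS cells stimulated with E2 (1nM final), 16 hr at 37C. LiveBLAzer B/G FRET substrate, 2 hours room temperature, fluorescence read-out.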

[11] = qHTS assay to identify small molecule agonists of the androgen receptor (AR) signaling pathway in the presence of an antagonist - cell viability counter screen (AID 1259379);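 further: MDA-kb2 human breast cancer cells carrying an MMTV luciferase reporter; series mostly up to about 92 µM; nearly all actives have a fitted effect of over 25% in size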
In short: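 A CellTiter-Fluor read-out measured viability of MDA-kb2 reporter cells (MMTV promoter with AR and GR response elements). Treatment: nilutamide 3.0uM final with compounds at 15 concentrations, 16 hr, 37C, 0% CO2.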

[12] = qHTS assay to identify small molecule antagonists of the estrogen receptor beta (ER-beta) signaling pathway - cell viability counter screen (AID 1259382); further: series mostly up to about 92 µM; nearly all actives have a fitted effect of over 55% in size
In short: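 Agonist-stimulated (1nM E2) ER-beta-UAS-bla HEK293T cells are incubated with library compounds for 16 hr at 37C. Cell viability is then assessed in the reporter-assay wells by adding CellTiter-Glo and reading luminescence after 30 min.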

[13] = qHTS assay to identify small molecule agonists or antagonists of the thyroid stimulating hormone receptor (TSHR) signaling pathway - wild type cell line counter screen (AID 1259384; calls by dose curve)
In short: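 Counter screen in untransfected Hek293: compounds (15-point titration, triplicate) plus phosphodiesterase inhibitor Ro20-1724 added after 18 h plating; 30 min RT. Intracellular cAMP via competitive d2/cryptate immunoassay, 1 h incubation.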

[14] = molecular target: Thyrotropin receptor (Homo sapiens) (UniProt P16473); experiment: qHTS assay to identify small molecule antagonists of the thyroid stimulating hormone receptor (TSHR) signaling pathway (AID 1259385; calls by dose curve; further: nearly all actives have a fitted effect of over 20% in size)
In short: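 Antagonist mode: compound-treated TSHR-expressing HEK293 cells were stimulated with 1.5 ng/mL TSH (final) in presence of Ro20-1724 for 30 min at RT. HTRF cAMP detection after 1 h; each compound tested at 15 concentrations, triplicate.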

[15] = qHTS assay to identify small molecule agonists of the estrogen receptor beta (ER-beta) signaling pathway - cell viability counter screen (AID 1259380); further: nearly all actives have a fitted effect of over 30% in size; further: potency means the concentration at half of the fitted maximal effect
In short: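 Cells used were ER-beta-UAS-bla HEK293T in medium with 2% charcoal-stripped FBS. They were treated for 16 hr at 37C. Viability came from CellTiter-Glo luminescence.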

[16] = molecular target: Estrogen receptor (Homo sapiens) (UniProt P03372); experiment: qHTS assay to identify small molecule agonists of the estrogen receptor alpha (ER-alpha) signaling pathway in the presence of an antagonist (AID 1259383; calls by dose curve; further: top concentration of the series differs between compounds; nearly all actives have a fitted effect of over 15% in size)
In short: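 Using VM7Luc4E2 cells seeded 24hr before treatment, antagonist ICI-182,780 (10.0nM final) was added, followed by compounds at 15 concentrations. Plates incubated 22hr; ONE-Glo luminescence quantified reporter activity.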

[17] = qHTS assay to identify small molecule phospholipidosis (PLD) inducers (AID 1259344; active means well fitted curve in the direction sought with a large enough effect; an effect the other way counts as inactive or inconclusive)
In short: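 Fluorescent phospholipid staining (LipidTOX Red) measured by automated microscopy in fixed HepG2 cells after 24 h treatment; nuclei counterstained with Hoechst 33342; amiodarone as reference inducer.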

Measured: Potency

Thyrotropin receptor (Homo sapiens), sequence (P16473 whole entry, looked up): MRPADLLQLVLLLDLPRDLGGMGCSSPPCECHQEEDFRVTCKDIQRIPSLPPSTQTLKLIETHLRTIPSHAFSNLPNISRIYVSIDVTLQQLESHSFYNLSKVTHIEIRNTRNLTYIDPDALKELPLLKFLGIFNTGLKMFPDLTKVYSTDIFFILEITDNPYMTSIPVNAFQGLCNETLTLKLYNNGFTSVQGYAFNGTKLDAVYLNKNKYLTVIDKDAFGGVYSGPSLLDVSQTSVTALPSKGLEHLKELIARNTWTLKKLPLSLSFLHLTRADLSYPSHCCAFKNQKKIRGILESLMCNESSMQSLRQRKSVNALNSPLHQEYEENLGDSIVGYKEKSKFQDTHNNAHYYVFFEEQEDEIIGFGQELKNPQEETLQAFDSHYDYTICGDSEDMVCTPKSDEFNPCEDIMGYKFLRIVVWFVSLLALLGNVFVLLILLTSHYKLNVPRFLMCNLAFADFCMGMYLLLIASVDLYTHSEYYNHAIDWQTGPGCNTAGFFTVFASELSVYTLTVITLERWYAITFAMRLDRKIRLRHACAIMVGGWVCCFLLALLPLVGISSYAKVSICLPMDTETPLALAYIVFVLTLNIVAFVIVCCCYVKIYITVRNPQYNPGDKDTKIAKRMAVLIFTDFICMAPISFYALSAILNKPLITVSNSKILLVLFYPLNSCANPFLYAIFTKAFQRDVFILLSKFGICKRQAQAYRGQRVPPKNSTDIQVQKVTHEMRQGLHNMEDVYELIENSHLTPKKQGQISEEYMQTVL
Estrogen receptor (Homo sapiens), sequence (P03372 whole entry, looked up): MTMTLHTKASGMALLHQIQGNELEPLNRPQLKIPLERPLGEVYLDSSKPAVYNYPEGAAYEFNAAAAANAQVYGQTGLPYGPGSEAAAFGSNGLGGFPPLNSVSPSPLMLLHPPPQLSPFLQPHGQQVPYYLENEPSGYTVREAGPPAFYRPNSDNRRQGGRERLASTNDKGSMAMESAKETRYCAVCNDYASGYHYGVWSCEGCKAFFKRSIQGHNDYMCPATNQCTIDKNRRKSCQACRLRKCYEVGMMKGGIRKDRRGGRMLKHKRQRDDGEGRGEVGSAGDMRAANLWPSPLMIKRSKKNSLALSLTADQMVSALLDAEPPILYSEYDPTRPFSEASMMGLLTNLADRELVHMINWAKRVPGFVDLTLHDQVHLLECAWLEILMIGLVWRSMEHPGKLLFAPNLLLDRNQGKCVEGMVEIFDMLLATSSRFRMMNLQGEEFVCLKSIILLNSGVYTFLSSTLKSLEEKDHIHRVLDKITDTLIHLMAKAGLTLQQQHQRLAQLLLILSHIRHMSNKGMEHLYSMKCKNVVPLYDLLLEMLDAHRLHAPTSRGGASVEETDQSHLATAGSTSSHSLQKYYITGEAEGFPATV
Estrogen receptor beta (Homo sapiens), sequence (Q92731 whole entry, looked up): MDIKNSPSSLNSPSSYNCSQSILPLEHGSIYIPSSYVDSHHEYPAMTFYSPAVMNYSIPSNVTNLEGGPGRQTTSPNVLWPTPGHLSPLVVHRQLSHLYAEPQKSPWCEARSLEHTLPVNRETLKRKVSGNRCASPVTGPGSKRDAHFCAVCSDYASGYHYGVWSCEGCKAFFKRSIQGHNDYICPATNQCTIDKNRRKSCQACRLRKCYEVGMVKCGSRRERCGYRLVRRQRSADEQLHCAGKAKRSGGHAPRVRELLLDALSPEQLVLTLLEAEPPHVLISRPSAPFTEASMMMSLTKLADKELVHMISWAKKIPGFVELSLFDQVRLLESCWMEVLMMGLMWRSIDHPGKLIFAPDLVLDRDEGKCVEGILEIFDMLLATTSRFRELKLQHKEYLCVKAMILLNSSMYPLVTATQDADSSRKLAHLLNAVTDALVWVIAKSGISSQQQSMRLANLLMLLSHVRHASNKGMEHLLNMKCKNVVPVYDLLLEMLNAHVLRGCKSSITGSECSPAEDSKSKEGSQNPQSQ

COCCC#N
not listed: [15] | [16] | [17]
inactive: all other assays above

CC1CCCC1
not listed: [9] | [10] | [11] | [16] | [17]
inactive: all other assays above

CCC1COC(Cn2cncn2)(c2ccc(Cl)cc2Cl)O1 (centres undefined)
active: [8] 54.5 µM
not listed: [16] | [17]
inactive: all other assays above

O.O.O.O.O.O.O=S(=O)([O-])[O-].[Ni+2]
not listed: [9] | [10] | [13] | [14] | [16] | [17]
inactive: all other assays above

CCCN
not listed: [9] | [10] | [16] | [17]
inactive: all other assays above

CCNc1nc(NC(C)C(C)C)nc(SC)n1 (centres undefined)
active: [8] 4.86 µM
not listed: [13] | [14] | [17]
inactive: all other assays above

CCn1cc[n+](C)c1 (tested in a mixture with another compound)
not listed: [9] | [10] | [13] | [14] | [16] | [17]
inactive: all other assays above

CCC(C)Nc1c([N+](=O)[O-])cc(C(C)(C)C)cc1[N+](=O)[O-] (centres undefined)
not listed: [14] | [17]
inactive: all other assays above

c1csc(-c2ccc(-c3cccs3)s2)c1
active: [3] 5.45 µM | [7] 9.69 µM
not listed: [9] | [10] | [16] | [17]
inactive: all other assays above

CNC(=O)/C=C(\C)OP(=O)(OC)OC
not listed: [16] | [17]
inactive: all other assays above

CC(=O)O.CC(=O)O.CC(=O)O.CC(=O)O.CC(=O)O.CC(=O)O.CC(=O)O.O.O.[Cr].[Cr].[Cr]
not listed: [9] | [10] | [13] | [14] | [16] | [17]
inactive: all other assays above

Clc1ccc(C2(Cn3cncn3)OCCO2)c(Cl)c1
not listed: [3] | [16]
inactive: all other assays above

Oc1ccc2[nH]cc(CCCCN3CC=C(c4ccccc4)CC3)c2c1
active: [8] 3.35 µM | [15] 29.8 µM
not listed: [4] | [5] | [9] | [11] | [16]
inactive: all other assays above

COc1ccc2c3c1O[C@H]1[C@H](O)CC[C@H]4[C@@H](C2)N(C)CC[C@@]341
not listed: [4] | [8] | [16]
inactive: all other assays above

CN=C=O
not listed: [9] | [10] | [16] | [17]
inactive: all other assays above

CCCCON=O
not listed: [9] | [10] | [16] | [17]
inactive: all other assays above

COc1c2c(cc3c1OCO3)CCN(C)C2
not listed: [5] | [9] | [10]
inactive: all other assays above

Cc1cnc2c(C(=O)O)c(Cl)ccc2c1
not listed: [13] | [14] | [17]
inactive: all other assays above
